Assay outcomes (PubChem BioAssay)
Luciferase inh – firefly luciferase inhibition; Potency, µM (series often up to 57.1 µM), inactives show at the highest dose activity change, negative = inhibition, usual class: inhibitors; AID 411; purified firefly luciferase, luminescence, 8 min; 2.2% of 72,000 active; also: potency is read from the fitted curve at half-maximal effect; % is scaled to controls: 0 for no effect and ±100 for the full control effect; nearly all actives have a fitted effect of over 40% in size
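Luminescence read-out after 8 min at room temperature; enzyme reaction used luciferin plus 10 uM ATP (linear range) in imidazole buffer pH 7.2 with KCl, MgCl2, Tween 20 and BSA. Each sample was run as a titration.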
IkB signaling – inhibitors of IkB signaling in ABC-DLBCL cells | ABC-DLBCL IkBa-CBG/CBR dual luciferase ratio, 4 h; response scale: scaled: untreated 0%, proteasome inhibitor 100% | Potency, µM (highest dose often 57.1 µM), inactives show at the top dose IkBa stabilization activation | 0.04% of 110,000 active; active = well fitted curve in the direction sought with a large enough effect in the signal ratio, not every such curve was filed as active; inconclusive = small, poorly fitted or top-dose-only effect, or a change in a side signal; the % refers to the signal ratio;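 also: potency is read from the fitted curve at half-maximal effect; the direction sought is a rising ratio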
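In this assay, an IκBα–CBG68 fusion accumulates when IKK-driven degradation is blocked; native CBR normalizes for cell number. OCI-Ly3 cells were treated 4 h with compound and doxycycline, then green and red light read after Chroma-Glo addition.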
p53ts 39C kill – kills p53ts cells at the nonpermissive temperature; H1299-p53A138V viability at 39C, ATP luminescence, 24 h; Potency, µM (top dose mostly 46.1 µM), inactives show at the top dose activity change, negative = cell killing, most hits filed as cytotoxic; 1.5% of 130,000 active; AID 902; also: potency is read from the fitted curve at half-maximal effect; % is scaled to controls: 0 for no effect and ±100 for the full control effect; nearly all actives have a fitted effect of over 55% in size
p53ts 32C tox – kills p53ts cells at the permissive temperature | H1299-p53A138V at 32C, ATP luminescence viability, 24 h | Potency, µM (titrated, usually from 46.1 µM), for the others: at the highest dose activity change, negative = cytotoxicity, hits mostly cytotoxic | 0.93% of 130,000 active;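 also: potency is read from the fitted curve at half-maximal effect; 0% = DMSO and -100% = full killing by reference compound; nearly all actives have a fitted effect of over 55% in size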
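H1299-p53 A138V cells (temperature-sensitive p53) exposed 24 h to up to 46 uM compound at 32C, where p53 is wild-type in conformation. Viability read as ATP luminescence and normalised to DMSO and 100 uM tamoxifen. AC50 fitted with the Hill equation.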
IMPase cell inh – IMPase inhibition in cells; P97697; inhibition (IP1 accumulation), % at 46.1 µM; CHO-M1 cells, IP1 accumulation, HTRF TR-FRET ratio; 120,000 tested, under 10 active; AID 901; active = well fitted curve in the direction sought with a large enough effect in the signal ratio, not every such curve was filed as active; inconclusive = small, poorly fitted or top-dose-only effect, or a change in a side signal; inactive = no such curve, though single readings can be large or run the other way; the % refers to the signal ratio;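 also: cells stimulated with carbachol in lithium chloride buffer; plate controls were DMSO basal wells for no effect and reference inhibitor wells for full effect; higher means more IMPase inhibition seen as more IP1 and lower FRET ratio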
Target sequence (P97697 whole entry, looked up): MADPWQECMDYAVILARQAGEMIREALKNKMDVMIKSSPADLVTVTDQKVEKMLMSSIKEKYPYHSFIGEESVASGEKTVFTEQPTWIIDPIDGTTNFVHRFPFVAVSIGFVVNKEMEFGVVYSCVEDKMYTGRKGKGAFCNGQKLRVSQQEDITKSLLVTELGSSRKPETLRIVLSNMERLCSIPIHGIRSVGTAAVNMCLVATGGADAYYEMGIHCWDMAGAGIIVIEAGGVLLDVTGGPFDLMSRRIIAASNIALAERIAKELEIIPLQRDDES
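Carbachol-driven Gq signalling in CHO-M1 cells (2000/well) generates IP1. Compounds that block IMPase raise IP1 and so reduce the FRET signal from Eu-anti-IP1 and d2-IP1 after a 10 min room-temperature lysis.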
Imprint erasure – inducers of genomic imprint erasure in mouse ES cells; mouse ES Peg3-LacZ reporter, beta-gal luminescence, 40 h; Potency, µM (doses to about 60.7 µM), for the others: top-dose activity change, positive = activation, usual class: activators; 0.02% of 110,000 active; AID 1948; also: potency is read from the fitted curve at half-maximal effect
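Readout: BetaGlo luminescence (5 min, room temp) for LacZ from the normally silent maternal Peg3 allele in female Peg3LacZ-Neo ES cells. Cells 300/well, 40 h, 37C, 5% CO2. Data normalized per plate to negative controls.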
* marks the source's active call; other numbers are inactive results; [ ] = another dose, or the depositor's remark. Only a selection was taken, and hits are over-represented in it overall. Unless noted, calls follow the shape of the dose curve; as a rule, active = well fitted curve in the direction sought with a large enough effect; inconclusive = small, poorly fitted or top-dose-only effect, or another doubt; inactive = no such curve, though single readings can be large; an effect the other way counts as inactive or inconclusive.

For COc1ccc(/C=N/NC(=O)c2cc(-c3ccc(Cl)cc3)n[nH]2)cc1OC the results were p53ts 39C kill -23.5% and p53ts 32C tox -26.0%.
For CCOc1ccc(N/C=C/C(=O)c2ccccc2)c([N+](=O)[O-])c1 the results were p53ts 39C kill 5.62µM* and IMPase cell inh 0.5.
For CCc1ccc(OC(=O)c2ccn(CC)n2)cc1 the results were Luciferase inh 12.6µM*, IkB signaling -2.2%, p53ts 39C kill -3.0%, p53ts 32C tox -2.3%, IMPase cell inh 0.6 and Imprint erasure -9.3%.
`Cc1ccc(C(=O)Nc2nnc(SCC(=O)N3CCCc4ccccc43)s2)cc1` gave p53ts 39C kill 0.562µM* and IMPase cell inh -0.8.
CCOc1ccc(-c2cc(CCCC(=O)NCCCOC)no2)cc1 was read as Luciferase inh 15.8µM*, IkB signaling inconclusive, p53ts 39C kill -27.6%, p53ts 32C tox inconclusive, IMPase cell inh -4.4 and Imprint erasure -34.1%.
Screening Cc1cc(C)c(NC(=O)Cn2c(=O)n(Cc3ccc(C(=O)NCc4ccc5c(c4)OCO5)cc3)c(=O)c3ccccc32)c(C)c1 returned IkB signaling 5.0%, p53ts 39C kill 5.01µM*, p53ts 32C tox inconclusive and Imprint erasure -28.8%[10.9 µM].
`O=C(Nc1ccc2c(c1)oc1ccccc12)N1CCOCC1` gave Luciferase inh 20µM*, IkB signaling inconclusive, p53ts 39C kill inconclusive, p53ts 32C tox inconclusive, IMPase cell inh 3.0 and Imprint erasure -16.0%.
`Cc1ccc(-c2cn3nc(N4CCC(C(=O)Nc5ccccc5C)CC4)sc3n2)cc1` gave p53ts 32C tox 1.7%.
Cc1sc(NC(=O)c2ccc(Cl)s2)c(C(N)=O)c1C was read as Luciferase inh 10µM*, IkB signaling 4.8%, p53ts 39C kill inconclusive, p53ts 32C tox inconclusive, IMPase cell inh 4.4 and Imprint erasure -56.5%.
`CCN1CCN(CCCNc2ncnc3nc[nH]c23)CC1` gave Luciferase inh -1.3%, IkB signaling -0.2%, p53ts 39C kill 29.8%, p53ts 32C tox -8.6%, IMPase cell inh 1.2 and Imprint erasure -11.3%.
`COc1ccc(OCc2nc3ccccc3[nH]2)cc1` gave IMPase cell inh -4.8.
`C/C(CCN1CCc2nc(-c3ccccc3)c(-c3ccccc3)cc2C1)=N\O[C@@H](C)CN1CCCc2nc(C)c(C)cc21` gave Luciferase inh 0.4%[11.4 µM], p53ts 39C kill 0.1%[9.22 µM] and p53ts 32C tox -7.1%[9.22 µM].
COc1ccc(C/C(O)=C(\C#N)c2nc3ccccc3s2)cc1 was read as Luciferase inh 3.5%, IkB signaling inconclusive, p53ts 39C kill 12.6µM*, p53ts 32C tox inconclusive, IMPase cell inh 3.6 and Imprint erasure -7.1%.
For CCOC(=O)c1c(NC(=O)c2ccn(CC)n2)sc2c1CCCC2 the results were Luciferase inh 0.4%, IkB signaling 0.2%, p53ts 39C kill -17.6%, p53ts 32C tox 2.9%, IMPase cell inh 12.2 and Imprint erasure -11.1%.
Screening Cc1ccc(NC(=O)CSc2nc3nccnc3c(=O)n2CCc2c[nH]c3ccccc23)c(C)c1 returned IkB signaling -0.1%, p53ts 39C kill 21.4%, p53ts 32C tox -5.8% and Imprint erasure -6.1%[10.9 µM].
`CCOC(=O)c1sc(NC(=O)c2ccc(Br)o2)cc1C` gave Luciferase inh 5.01µM*, IkB signaling 6.1%, p53ts 39C kill inconclusive, p53ts 32C tox inconclusive, IMPase cell inh -3.4 and Imprint erasure -73.7%.
Screening Cc1ccc(OCCCn2c(CO)nc3ccccc32)cc1 returned Luciferase inh 20µM*, IkB signaling -0.8%, p53ts 39C kill -18.4%, p53ts 32C tox -18.2%, IMPase cell inh 12.5 and Imprint erasure -17.4%.
Screening O=S1(=O)N=C(N2CCOCC2)c2ccccc21 returned Luciferase inh -0.7%, IkB signaling 1.5%, p53ts 39C kill -11.3%, p53ts 32C tox 1.0%, IMPase cell inh 5.1 and Imprint erasure 2.6%.
For Cc1ccc(C(=O)COC(=O)c2cccs2)cc1 the results were p53ts 39C kill -23.2%, p53ts 32C tox 20µM* and IMPase cell inh -7.5.
For CC(C)Cn1c(-c2cccc(Br)c2)nc2ccccc21 the results were IkB signaling inconclusive, p53ts 39C kill -25.5%, p53ts 32C tox -4.6% and Imprint erasure -13.4%[10.9 µM].
`CN(C)c1ccc(-c2noc(-c3ccccc3O)n2)cc1` gave Luciferase inh 1µM*, IkB signaling inconclusive, p53ts 39C kill inconclusive, p53ts 32C tox inconclusive, IMPase cell inh -1.1 and Imprint erasure -34.8%.
Cc1nc2sc(-c3ccccc3)cc2c(=O)n1-n1cccc1 was read as Luciferase inh 20µM*, IkB signaling -2.6%, p53ts 39C kill inconclusive, p53ts 32C tox -25.1%, IMPase cell inh 6.6 and Imprint erasure -59.6%.
Screening COCCn1c(C)cc(C(=O)COC(=O)c2ccc3ncsc3c2)c1C returned Luciferase inh 25.1µM*, IkB signaling 5.1%, p53ts 39C kill 4.8%, p53ts 32C tox -7.0%, IMPase cell inh 5.3 and Imprint erasure -19.3%.
For CCc1ccc(NC(=O)N(Cc2c[nH]c3ccccc23)C2CCCCCC2)cc1 the results were IkB signaling -2.5%, p53ts 39C kill -10.6%, p53ts 32C tox -16.8% and Imprint erasure -22.6%[10.9 µM].
O=C1CN(C(=O)Cc2ccc(F)cc2)C(c2ccccc2)c2cc(Cl)ccc2N1 (stereo unspecified) was read as IkB signaling 0.3%, p53ts 39C kill 13.6%, p53ts 32C tox 15.6% and Imprint erasure 17.1%[10.9 µM].
`CCN(CC)C(=O)Nc1ccc2c(c1)N(Cc1ccccc1)C(=O)c1ccccc1S2` gave IkB signaling 0.8%, p53ts 39C kill 8.2%, p53ts 32C tox 3.1% and Imprint erasure -13.2%[10.9 µM].
Screening O=C(Nc1ccc(N2CCOCC2)c(Cl)c1)c1ccccc1F returned IMPase cell inh 9.8.
For CC(C)(C)c1onc(OCP(=O)(O)O)c1C[C@@H](N)C(=O)O the results were Luciferase inh -3.5%, IkB signaling 2.0%, p53ts 39C kill 16.5%, p53ts 32C tox -5.6% and IMPase cell inh 5.5.
`COc1ccc(C(=O)Nc2noc3ccccc23)cc1` gave IkB signaling inconclusive, p53ts 39C kill 6.31µM*, p53ts 32C tox 3.16µM* and Imprint erasure -52.9%[10.9 µM].
